Assay results as given in the OligoGym collection.

Molecular target: C8B
Test: pooled miR-30 sensor sort-seq; sequence = guide strand
Conditions: shRNA
Note: reference of the scale not given here.

Sequence	sensor-assay potency score (higher = more potent)
TTTATTTTAAACAGCTTGCATG	-0.469
TTGTTGACTGCATTTGACCCAA	-0.397
TTTGCCTACAGACACACCCAGA	-0.947
TTGTCAGAGAAGTTGCACGGTT	-0.544
TAACTCTCTGAAGGAACTCGTA	-1.02
TATTTTAAAACCAAAACTGAAA	-1.26
TAACACAGTCTTCGACTTCCTT	-0.392
TTCTACAGTTTGCTTCATCTGA	-0.199
TTGACTTCCGCATGGTCTGTTG	-0.312
TAGTATGAGAGAATCGTTTGGT	0.49
TTCCTTCTGGAACTCCTCCAGT	-0.414
TTTTAGTATGAGAGAATCGTTT	-0.743
TAATATAGTGTTTGCCTCGATC	-0.751
TAGGGCTTCCTAAACCTCGTGT	0.733
AACACAGTCTTCGACTTCCTTG	-0.726
TAGCTTTCCACATTGTAGGGCT	0.376
TAAAACCAAAACTGAAACCAGA	-0.722
TTGCCCTTGCATGAACTCCAGG	-1.15
TTAACTTTGATGATGGCTGGGT	0.335
TTTGTCTTGTCTTACGTCTTCC	-0.213

Molecular target: C8orf37
Test: as above
Conditions: shRNA

Sequence	sensor-assay potency score (higher = more potent)
TAAGACTGTCAAGATCATCTTC	0.587
TTGCTTTGAGTTGATGAGGTAA	-0.541
TTTAACTGCTACAAGTTGGGGA	0.583
ATATTGTGCATAACATTGCTTT	-0.312
TTGATGAGGTAAGATCAGCTAT	-0.469
TTATAATACATGATCTTCCTTA	0.582
TAATTTGTGAAATTCTGGCATG	-0.39
TTAAATGTTTCTGTTGATCTGA	0.482
TTCTTCTTTATCAACTTTGCTT	-0.238
TCTTCTTTATCAACTTTGCTTT	-0.627
TACATGATCTTCCTTAGTCCAT	-0.774
TTAATTTGTGAAATTCTGGCAT	0.766

Molecular target: C8orf86
Test: as above
Conditions: shRNA

Sequence	sensor-assay potency score (higher = more potent)
TTGTCTCTCTGTTCGCTGCTCA	0.291
TTCTAATCAACTCCTCAGCTGG	-0.81
TTGGCTCTTTGGAACTGCCTGT	-0.109
TTGCTTCTAATCAACTCCTCAG	-0.327
ATTGCTTCTAATCAACTCCTCA	0.067
TTTGTCTCTCTGTTCGCTGCTC	-0.0258
TTGAAGAAACCACAGATGCGAG	-0.899
TTTGAAGAAACCACAGATGCGA	0.17
